Source: PubChem BioAssay
ELG1 genotox – induces genotoxicity in HEK293T cells with luciferase-tagged ELG1; HEK293T ELG1-luciferase reporter, luminescence, 16 h; Potency, µM (doses to about 46 µM), for inactives: at the highest dose activity change, positive = activation, hits mostly activators; 330,000 tested, 1.3% active; AID 504466; note: % of control where 0% means no effect; nearly all actives have a fitted effect of over 60% in size
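Luminescence read-out: rising ELG1-luciferase signal, reflecting elevated ELG1 protein under genetic stress, flags genotoxic compounds. Cells were treated for 16 hr at 37 °C before ONE-Glo detection.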
NPC1 promoter act – activators of NPC1 promoter; Potency, µM (series often up to 9.22 µM), inactives show top-dose activation, actives largely listed as activators; Huh7 NPC1 promoter luciferase reporter, 24 h; 320,000 tested, 2.4% active; AID 485313; note: % of control where 0% means no effect; nearly all actives have a fitted effect of over 60% in size
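Luminescence read-out of NPC1 promoter-driven luciferase in stably transfected Huh7 cells; compounds delivered in DMSO and left 24 h at 37C, 5% CO2, qHTS titration format.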
KinaseGlo FLuc – counter-screen: inhibitors of Kinase-Glo firefly luciferase | Kinase-Glo luciferase, ATP luminescence, 8 min | Potency, µM (series often up to 38.3 µM), inactives show at the highest dose activity change, negative = inhibition, actives largely listed as inhibitors | 200,000 tested, 0.28% active | AID 1379; note: % is set by controls: 0 for no effect and ±100 for the full control effect; nearly all actives have a fitted effect of over 60% in size
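Luminescence was the read-out, taken after 8-minute incubation at ambient temperature. Luciferase turned over luciferin with 10 uM ATP in imidazole pH 7.2 buffer containing KCl, MgCl2, Tween 20 and BSA.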
FLuc counter – inhibits or activates purified firefly luciferase, miR-21 counter-screen. AID 588342. P08659. purified FLuc, Km substrates, luminescence inhibition. Potency, µM (series often up to 57.5 µM), inactives show at the highest dose activity change, negative = inhibition, most hits filed as inhibitors. 360,000 tested, 6.9% active;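 note: plate controls were vehicle for no effect and reference inhibitor for full effect; nearly all actives have a fitted effect of over 55% in size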
Target sequence (P08659 whole entry, looked up): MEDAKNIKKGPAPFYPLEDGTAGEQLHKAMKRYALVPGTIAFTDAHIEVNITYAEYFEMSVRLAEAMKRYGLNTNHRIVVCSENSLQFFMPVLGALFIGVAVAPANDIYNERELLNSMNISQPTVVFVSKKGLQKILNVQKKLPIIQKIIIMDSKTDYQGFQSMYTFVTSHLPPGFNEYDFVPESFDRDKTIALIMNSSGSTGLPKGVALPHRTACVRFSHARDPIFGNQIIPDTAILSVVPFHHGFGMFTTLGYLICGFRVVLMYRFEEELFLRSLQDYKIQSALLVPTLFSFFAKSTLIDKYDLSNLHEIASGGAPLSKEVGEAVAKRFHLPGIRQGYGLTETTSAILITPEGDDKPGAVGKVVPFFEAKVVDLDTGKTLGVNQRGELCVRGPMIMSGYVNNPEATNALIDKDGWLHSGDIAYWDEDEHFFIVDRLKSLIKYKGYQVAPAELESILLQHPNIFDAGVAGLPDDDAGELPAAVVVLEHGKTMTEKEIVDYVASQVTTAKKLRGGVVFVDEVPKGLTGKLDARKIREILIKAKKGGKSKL
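Biochemical qHTS of compounds, final roughly 60 µM downward over six points, against 10 nM purified firefly luciferase using Km concentrations of substrates (10 uM D-luciferin, 10 uM ATP) in Tris acetate pH 7.5 buffer; luminescence output.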
SMN2 splice enh – SMN2 splice variant enhancement. HEK293 SMN2-luciferase splicing reporter, luminescence, 30-36 h. Potency, µM (series often up to 46.1 µM), for the others: at the highest dose activity change, positive = activation, usual class: activators. 210,000 tested, 2.8% active. AID 1458; note: % of control where 0% means no effect; nearly all actives have a fitted effect of over 55% in size
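HEK293 cells carry an SMN2 minigene-luciferase reporter in which exon 7 inclusion puts luciferase in frame. Cells were seeded at 2000 cells/well, attached for 10-12 hours, then exposed to compounds for 30-36 hours at 37C before ONE-Glo luminescence.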
Rab9 promoter act – activates the Rab9 promoter; 320,000 tested, 2.8% active; Potency, µM (titrated, usually from 9.22 µM), for the others: top-dose activation, negative = inhibition, actives largely listed as activators; Huh7 Rab9 promoter-luciferase reporter, luminescence, 24 h; note: % of control where 0% means no effect; nearly all actives have a fitted effect of over 60% in size
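Cell-based reporter: Huh7 stable for Rab9 promoter-driven luciferase, plated in reduced-serum medium with 10% FBS at 1500 cells/well, compound-treated 24 h at 37 °C, luminescence read after 10 min reagent.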
Starred values were filed as active, the others as inactive; [ ] = remark or other dose. A selection: hits, their analogues and other compounds. The true share with any hit is near 7.5%. Calls come from the whole dose curve; as a rule, active = well fitted curve in the direction sought with a large enough effect; inconclusive = small, poorly fitted or top-dose-only effect, or another doubt; inactive = no such curve, though single readings can be large; an effect the other way counts as inactive or inconclusive. Potency is the fitted concentration of half-maximal effect.

For O=C(Cc1ccc(F)cc1)Nc1nnc2n1CCS2 the results were FLuc counter 0.7%.
Screening CCc1nnc(NC(=O)c2ccc(-c3ccccc3Cl)o2)s1 returned ELG1 genotox 20.6µM*, NPC1 promoter act 29.9%, KinaseGlo FLuc -11.3%, FLuc counter inconclusive, SMN2 splice enh 5.2% and Rab9 promoter act inconclusive.
Screening O=C(c1ccco1)n1c(=S)nc2ccccn21 returned ELG1 genotox 5.01µM*, NPC1 promoter act 2.82µM*, KinaseGlo FLuc 12.6µM*, FLuc counter 3.79µM*, SMN2 splice enh inconclusive and Rab9 promoter act 1.41µM*.
Brc1ccc2c(c1)c1cc(Br)ccc1n2CC1CO1 (stereo not drawn) was read as KinaseGlo FLuc -2.3% and SMN2 splice enh 12.0%.
COc1cc(/C=C2\SC(=S)N(NS(=O)(=O)c3ccccc3)C2=O)ccc1O was read as ELG1 genotox 1.4%, NPC1 promoter act -4.8%, FLuc counter inconclusive and Rab9 promoter act -1.8%.
CCOC(=O)c1ccccc1NC(=O)CSc1cc(C)[nH]c(=O)n1 was read as FLuc counter 0.1%.
Screening Nc1nnc(-c2ccccc2[N+](=O)[O-])o1 returned ELG1 genotox 1.8%, NPC1 promoter act -1.2%, KinaseGlo FLuc 1.2%, FLuc counter -7.6%, SMN2 splice enh -0.9% and Rab9 promoter act -4.8%.
For CCC(=O)Nc1sc2c(c1C(=O)Nc1ccccc1C)CCC(C)C2 (stereo not drawn) the results were FLuc counter -2.4%.
`NNC(=O)[C@H](Cc1ccccc1)NC(=O)Nc1ccc2c(c1)OCCO2` gave ELG1 genotox -0.1%, NPC1 promoter act -5.6%, FLuc counter 3.4% and Rab9 promoter act -3.4%.
`CC(C)c1ccc(-c2noc(SCC(=O)N(C)c3ccc(F)cc3)n2)cc1` gave FLuc counter 6.01µM*.
`CCCC(=O)Nc1ccc(NC(=O)c2cccc(OC)c2)cn1` gave ELG1 genotox -3.4%, NPC1 promoter act -3.8%, FLuc counter -15.2% and Rab9 promoter act 12.7%.
Cc1ccc(CC(=O)Nc2cccc(C)n2)cc1 was read as ELG1 genotox 20.6µM*, NPC1 promoter act inconclusive, KinaseGlo FLuc -0.1%, FLuc counter inconclusive, SMN2 splice enh 12.6µM* and Rab9 promoter act inconclusive.
Screening Clc1ccc(-c2nnc(SCc3ccon3)o2)c(Cl)c1 returned ELG1 genotox 1.16µM*, NPC1 promoter act 0.355µM*, KinaseGlo FLuc -4.0%, FLuc counter 1.2µM*, SMN2 splice enh 2.82µM* and Rab9 promoter act 0.501µM*.
Screening O=[N+]([O-])c1cc(Cl)ccc1-c1nc(-c2ccccc2)no1 returned ELG1 genotox inconclusive, NPC1 promoter act 3.55µM*, KinaseGlo FLuc -4.4%, FLuc counter 1.2µM*, SMN2 splice enh 17.4%[1.84 µM] and Rab9 promoter act 3.16µM*.
For Nc1nc(-c2nc3ccccc3[nH]2)cs1 the results were ELG1 genotox 2.06µM*, NPC1 promoter act 1.26µM*, KinaseGlo FLuc -20.2%, FLuc counter 5.36µM*, SMN2 splice enh 15.8µM* and Rab9 promoter act 1.12µM*.
Screening Cc1ccc(C(=O)Nc2ccc(O)cc2C(=O)O)cc1C returned ELG1 genotox 8.5%, NPC1 promoter act 2.3%, KinaseGlo FLuc -9.7%, FLuc counter 3.38µM*, SMN2 splice enh -13.5% and Rab9 promoter act -32.1%.
Nc1ccc(C(=O)Nc2nccs2)cc1 was read as ELG1 genotox inconclusive, NPC1 promoter act inconclusive, KinaseGlo FLuc -12.9%, FLuc counter inconclusive, SMN2 splice enh 12.6µM* and Rab9 promoter act 3.98µM*.
